Active and inactive are the calls of the source. How the source made its calls: active means hit-call score of the fitted dose curve at least 0.9, where 1 is the maximum; inactive means score below 0.9.

Sequence of Cytochrome P450 3A7 (Homo sapiens) (P24462 whole entry, looked up): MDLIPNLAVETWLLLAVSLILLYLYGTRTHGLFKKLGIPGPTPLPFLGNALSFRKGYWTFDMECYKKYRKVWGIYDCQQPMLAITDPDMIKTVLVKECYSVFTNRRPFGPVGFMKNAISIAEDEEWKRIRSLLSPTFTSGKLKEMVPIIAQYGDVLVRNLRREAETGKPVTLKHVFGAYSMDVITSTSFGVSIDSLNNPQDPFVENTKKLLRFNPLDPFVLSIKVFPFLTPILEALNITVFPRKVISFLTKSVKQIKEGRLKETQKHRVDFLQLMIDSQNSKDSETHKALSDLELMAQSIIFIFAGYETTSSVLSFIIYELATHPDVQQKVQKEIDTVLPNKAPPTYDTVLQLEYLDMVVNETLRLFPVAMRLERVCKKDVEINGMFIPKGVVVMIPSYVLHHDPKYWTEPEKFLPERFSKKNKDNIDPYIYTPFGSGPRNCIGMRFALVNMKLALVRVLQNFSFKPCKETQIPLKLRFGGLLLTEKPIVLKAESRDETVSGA

Read-out in the first experiment: Early growth response protein 1 (EGR1) transcription factor, EGR1 (gene 1958)
Description: LTEA_HepaRG_EGR1: Life Technologies and Expression Analysis (LTEA) Assay for Early growth response protein 1 (EGR1) transcription factor using HepaRG (AID 2283490). To be noted: mRNA level, 48 h; actives raise or lower the signal. The essentials: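 Differentiated HepaRG cells in serum-free induction medium exposed 48 hours, duplicate, to 8 half-log concentrations up to 100 uM in 0.5% DMSO. EGR1 mRNA measured by TaqMan qRT-PCR, normalized to ACTB, GAPDH, POLR2A; bidirectional fit versus DMSO.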
For the compound `O=C(O)CCN(C1(C(=O)NO)CCCC1)S(=O)(=O)c1ccc(Oc2ccc(F)cc2)cc1`, the outcome was inactive.

`CC[C@H]1CC[C@H](NCc2cc3c(cc2OC)[C@H]2C[C@H]2C(=O)N3C)[C@H](c2ccccc2)N1`: the compound was classed as inactive.

Turning to `C1N2CN3CN1CN(C2)C3`, the outcome was inactive.

As for `CCOCCO`, the result was inactive.

`Nc1nc2ncc(CNc3ccc(C(=O)N[C@@H](CCC(=O)O)C(=O)O)cc3)nc2c(=O)[nH]1`: the result was inactive.

In the case of `COC(=O)c1ccccc1O`, the call was inactive.

As to `O=C(O)CC(O)C(=O)O` (configuration not stated), the result was inactive.

For the compound `COC(=O)c1c(Cl)c(Cl)c(C(=O)OC)c(Cl)c1Cl`, the compound was classed as inactive.

As to `CC(C)=CCCC(C)CCO` (configuration not stated), the compound was called inactive.

On to `O=P(OC(CCl)CCl)(OC(CCl)CCl)OC(CCl)CCl`, for which the AC50 is 91.6 µM (active).

In the case of `CC(C)CCO`, the result was inactive.

As for `On1ccccc1=S`, the result was inactive.

On to `C1=CCCC=CCCC=CCC1`, for which the result was inactive.

As to `CCCCCCCCCCCCc1ccccc1`, the outcome was inactive.

Read-out in the next experiment: Ezrin (EZR), EZR (gene 7430)
Briefly: LTEA_HepaRG_EZR: Life Technologies and Expression Analysis (LTEA) Assay for Ezrin (EZR) using HepaRG (AID 2283491). The following applies: mRNA level, 48 h; actives raise or lower the signal. The essentials: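 Differentiated human HepaRG cells, 48 h after plating, were exposed in serum-free induction medium for 48 hours to eight half-log concentrations up to 100 uM in 0.5% DMSO. EZR mRNA was measured by TaqMan qRT-PCR, normalized to ACTB, GAPDH and POLR2A, and fitted bidirectionally against DMSO.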
Consider `Nc1cccc(N)c1`, for which the call was inactive.

As to `CCCC(=O)OCC`, the result was inactive.

For `COc1ccc(/C=C/S(=O)(=O)NC(=O)c2ccc(C)cc2Cl)cc1`, the result was inactive.

`Nc1ccc(Nc2ccccc2)cc1`: the call was inactive.

In the case of `COc1ccc2sc(C(=O)Nc3nnn[nH]3)c(OC(C)C)c2c1`, the result was inactive.

With `O=C(OC[C@H]1O[C@@H](OC(=O)c2cc(O)c(O)c(OC(=O)c3cc(O)c(O)c(O)c3)c2)[C@H](OC(=O)c2cc(O)c(O)c(OC(=O)c3cc(O)c(O)c(O)c3)c2)[C@@H](OC(=O)c2cc(O)c(O)c(OC(=O)c3cc(O)c(O)c(O)c3)c2)[C@@H]1OC(=O)c1cc(O)c(O)c(OC(=O)c2cc(O)c(O)c(O)c2)c1)c1cc(O)c(O)c(OC(=O)c2cc(O)c(O)c(O)c2)c1`, the call was inactive.

As for `O=C1CCC(N2C(=O)c3ccccc3C2=O)C(=O)N1` (configuration not stated), the compound was called inactive.

Take `COCCOc1cc2cc(C(=O)NC3CCN(C(C)C)CC3)n(CC(=O)Nc3ccc(Cl)cn3)c2cn1`: the call was inactive.

Consider `CC(O)CN(CCN(CC(C)O)CC(C)O)CC(C)O` (configuration not stated), for which the result was inactive.

`C[C@](N)(Cc1ccc(O)c(O)c1)C(=O)O`: the compound was called inactive.

For the compound `O=C(O)c1cccc(N(Cc2cccnc2)c2ccc(OC(F)F)c(OC(F)F)c2)c1`, the outcome was inactive.

As to `O=C(O)CCN(C1(C(=O)NO)CCCC1)S(=O)(=O)c1ccc(Oc2ccc(F)cc2)cc1`, the call was inactive.

Regarding `CC[C@H]1CC[C@H](NCc2cc3c(cc2OC)[C@H]2C[C@H]2C(=O)N3C)[C@H](c2ccccc2)N1`, the outcome was inactive.

Consider `C1N2CN3CN1CN(C2)C3`, for which the call was inactive.

Turning to `CCOCCO`, the result was inactive.

Regarding `Nc1nc2ncc(CNc3ccc(C(=O)N[C@@H](CCC(=O)O)C(=O)O)cc3)nc2c(=O)[nH]1`, the outcome was inactive.

As to `CC(C)CCCCCCCOC(=O)CCCCC(=O)OCCCCCCCC(C)C`, the result was inactive.

On to `Fc1ccccc1[C@@H](F)COC1CCC(Nc2ncnc3[nH]ncc23)CC1` (some centres not stated), for which the outcome was inactive.

As to `COC(=O)c1ccccc1O`, the result was inactive.

As to `O=C(O)CC(O)C(=O)O` (configuration not stated), the call was inactive.

As to `COC(=O)c1c(Cl)c(Cl)c(C(=O)OC)c(Cl)c1Cl`, the outcome was inactive.

On to `CC(C)=CCCC(C)CCO` (configuration not stated), for which the result was inactive.

As to `O=P(OC(CCl)CCl)(OC(CCl)CCl)OC(CCl)CCl`, the AC50 was 89.1 µM (active).

In the case of `CC(C)CCO`, the outcome was inactive.

In the case of `O=c1[nH]c2ccc(S(=O)CCN3CCC(Cc4ccc(F)cc4)CC3)cc2o1` (configuration not stated), the call was inactive.

On to `On1ccccc1=S`, for which the result was inactive.

Consider `C1=CCCC=CCCC=CCC1`, for which the call was inactive.

As for `CCCCCCCCCCCCc1ccccc1`, the result was inactive.

Regarding `CCCCCCCCCCCCCCCO`, the compound was called inactive.

Read-out in another experiment: Cytochrome P450 3A7 (Homo sapiens) (UniProt P24462)
Description: LTEA_HepaRG_CYP3A7: Life Technologies and Expression Analysis (LTEA) Assay for CYP3A7 using HepaRG (AID 2283492). To be noted: mRNA level, 48 h; actives raise or lower the signal. Summed up: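 Human HepaRG liver cells, 48 h post-plating, switched to serum-free induction medium and exposed in duplicate for 48 h. Dosing: 100 uM top, half-log dilutions, 8 points, 0.5% DMSO vehicle. Read-out: CYP3A7 mRNA, gain or loss fitted against DMSO baseline.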
Consider `Nc1cccc(N)c1`, for which the outcome was inactive.

For `CCCC(=O)OCC`, the result was inactive.

Consider `COc1ccc(/C=C/S(=O)(=O)NC(=O)c2ccc(C)cc2Cl)cc1`, for which the AC50 was 20.1 µM (active).

As to `Nc1ccc(Nc2ccccc2)cc1`, the AC50 is 62.7 µM (active).

As for `COc1ccc2sc(C(=O)Nc3nnn[nH]3)c(OC(C)C)c2c1`, the AC50 is 87.2 µM (active).

Take `O=C(OC[C@H]1O[C@@H](OC(=O)c2cc(O)c(O)c(OC(=O)c3cc(O)c(O)c(O)c3)c2)[C@H](OC(=O)c2cc(O)c(O)c(OC(=O)c3cc(O)c(O)c(O)c3)c2)[C@@H](OC(=O)c2cc(O)c(O)c(OC(=O)c3cc(O)c(O)c(O)c3)c2)[C@@H]1OC(=O)c1cc(O)c(O)c(OC(=O)c2cc(O)c(O)c(O)c2)c1)c1cc(O)c(O)c(OC(=O)c2cc(O)c(O)c(O)c2)c1`: the AC50 is 8.99 µM (active).

Consider `O=C1CCC(N2C(=O)c3ccccc3C2=O)C(=O)N1` (configuration not stated), for which the result was inactive.

As to `COCCOc1cc2cc(C(=O)NC3CCN(C(C)C)CC3)n(CC(=O)Nc3ccc(Cl)cn3)c2cn1`, the concentration at half-maximal activity (AC50) was 72 µM (active).

In the case of `CC(O)CN(CCN(CC(C)O)CC(C)O)CC(C)O` (configuration not stated), the result was inactive.

As to `C[C@](N)(Cc1ccc(O)c(O)c1)C(=O)O`, the compound was called inactive.

As for `O=C(O)c1cccc(N(Cc2cccnc2)c2ccc(OC(F)F)c(OC(F)F)c2)c1`, the compound was classed as inactive.

With `O=C(O)CCN(C1(C(=O)NO)CCCC1)S(=O)(=O)c1ccc(Oc2ccc(F)cc2)cc1`, the compound was called inactive.

On to `CC[C@H]1CC[C@H](NCc2cc3c(cc2OC)[C@H]2C[C@H]2C(=O)N3C)[C@H](c2ccccc2)N1`, for which the concentration at half-maximal activity (AC50) is 8.34 µM (active).

Regarding `C1N2CN3CN1CN(C2)C3`, the result was inactive.

With `CCOCCO`, the compound was called inactive.

As for `Nc1nc2ncc(CNc3ccc(C(=O)N[C@@H](CCC(=O)O)C(=O)O)cc3)nc2c(=O)[nH]1`, the outcome was inactive.

`CC(C)CCCCCCCOC(=O)CCCCC(=O)OCCCCCCCC(C)C`: the result was inactive.

Consider `Fc1ccccc1[C@@H](F)COC1CCC(Nc2ncnc3[nH]ncc23)CC1` (some centres not stated), for which the AC50 was 83.1 µM (active).

As for `COC(=O)c1ccccc1O`, the call was inactive.

As for `O=C(O)CC(O)C(=O)O` (configuration not stated), the result was inactive.

For `COC(=O)c1c(Cl)c(Cl)c(C(=O)OC)c(Cl)c1Cl`, the call was inactive.

For the compound `CC(C)=CCCC(C)CCO` (configuration not stated), the result was inactive.

Turning to `O=P(OC(CCl)CCl)(OC(CCl)CCl)OC(CCl)CCl`, the AC50 is 9.92 µM (active).

Regarding `CC(C)CCO`, the compound was called inactive.

Turning to `O=c1[nH]c2ccc(S(=O)CCN3CCC(Cc4ccc(F)cc4)CC3)cc2o1` (configuration not stated), the AC50 was 90.1 µM (active).

Turning to `On1ccccc1=S`, the compound was classed as inactive.

With `C1=CCCC=CCCC=CCC1`, the result was inactive.

As to `CCCCCCCCCCCCc1ccccc1`, the compound was classed as inactive.

Consider `CCCCCCCCCCCCCCCO`, for which the call was inactive.
